# Laboratory results as given in publication PMC5540273 (PLoS ONE, 2017).
# Test system: STK33
# Details: concentration: 1 μM, replicates: in singlicate; n = 1
# 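Also: KINOMEscan kinase panel screen.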
row,Structure (SMILES),%Inh
1,O=C(Nc1cccc(-c2nn3ccccc3c2-c2ccnc(Nc3cccc(C(F)(F)F)c3)n2)c1)c1c(F)cccc1F [GSK292658],4%
2,COC(=O)Nc1nc2ccc(Oc3ccc(NC(=O)Nc4cc(C(F)(F)F)ccc4F)cc3)cc2n1C.Cl [GW692089],30%
3,Fc1ccc(-c2ncn(C3CCNCC3)c2-c2ccnc(Oc3ccc(-c4ccccc4)cc3)n2)cc1 [SB-245391],21%
4,COc1cc(Nc2nccc(-c3c(-c4cccc(NC(=O)c5c(F)cccc5F)c4)nn4ccccc34)n2)cc(OC)c1OC [GSK323521],11%
5,O=C(Nc1cccc(-c2nn3ccccc3c2-c2ccnc(Nc3cccc(F)c3)n2)c1)c1c(F)ccc(F)c1Cl [GSK357952],10%
